This note sets out measurements from the supplement of paper PMC4022240.

Assay in all cases: peptide microarray binding signal (635 nm), min-max normalized on array (fraction of array maximum); higher = stronger binding
What all share (conditions): peptide region: H3 20-32

Experiment [1] addresses T1, HaloTag-ATRX ADD domain (163-292).
T1 chain: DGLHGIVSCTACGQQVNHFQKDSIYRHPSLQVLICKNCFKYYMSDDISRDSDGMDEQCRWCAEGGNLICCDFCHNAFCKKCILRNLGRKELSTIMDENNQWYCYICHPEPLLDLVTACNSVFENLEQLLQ
Put shortly:
(§1)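 Arrays carried histone 13-mer peptide–cellulose conjugates printed in triplicate on nitrocellulose alongside a Cy3 tracer. After overnight blocking at 4°C, they were incubated for 1 h at 4°C with biotin-labelled HaloTag reader fusions (10 nM to 1 μM) plus streptavidin-Alexa Fluor 647, or with rabbit histone antibodies (1:10,000 to 1:2,000) plus anti-rabbit Alexa 647. Scanning on an Axon GenePix 4000B used 635 nm for signal and 532 nm for misprints. The binding signal reported is each triplicate's mean spot intensity after per-library min-max scaling.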

The target in experiment [2] is HaloTag-ING2 PHD (mouse Ing2 200-280). Put shortly: as §1
Experiment [3] has as its target anti-H3K4me3 antibody ab8580. The gist of the method:
as §1

The target of experiment [4] is anti-H3K9me3 antibody ab8898. The gist of the method: as §1
The mark [5] stands for this setting: peptide modifications: H3R26cit H3K27me2, binder concentration: 1:2,000 dilution.
The mark [6] stands for this setting: peptide modifications: H3R26cit H3K27me2, binder concentration: 1:10,000 dilution.
Setting [7] is: peptide modifications: H3T22ph H3K23ac, binder concentration: 1:2,000 dilution.
[8] abbreviates: peptide modifications: H3T22ph H3K23ac, binder concentration: 1:10,000 dilution.
[9] abbreviates: peptide modifications: H3R26me2a H3K27ac, binder concentration: 1:2,000 dilution.
[10] abbreviates: peptide modifications: H3R26me2a H3K27ac, binder concentration: 1:10,000 dilution.
Setting [11] is: peptide modifications: H3R26me2s H3K27me1, binder concentration: 1:2,000 dilution.
[12] abbreviates: peptide modifications: H3R26me2s H3K27me1, binder concentration: 1:10,000 dilution.
Setting [13] is: peptide modifications: H3R26me1 H3K27me3, binder concentration: 1:2,000 dilution.
Where [14] appears, read: peptide modifications: H3R26me1 H3K27me3, binder concentration: 1:10,000 dilution.
Where [15] appears, read: peptide modifications: H3R26me1 H3K27ac, binder concentration: 1:2,000 dilution.
[16] abbreviates: peptide modifications: H3R26me1 H3K27ac, binder concentration: 1:10,000 dilution.
[17] abbreviates: peptide modifications: H3R26me2a H3K27me2, binder concentration: 1:2,000 dilution.
Where [18] appears, read: peptide modifications: H3R26me2a H3K27me2, binder concentration: 1:10,000 dilution.
[19] abbreviates: peptide modifications: H3R26me1 H3K27me2, binder concentration: 1:2,000 dilution.
Where [20] appears, read: peptide modifications: H3R26me1 H3K27me2, binder concentration: 1:10,000 dilution.
Where [21] appears, read: peptide modifications: H3R26me1, binder concentration: 1:2,000 dilution.
The mark [22] stands for this setting: peptide modifications: H3R26me1, binder concentration: 1:10,000 dilution.
Setting [23] is: peptide modifications: H3R26cit, binder concentration: 1:2,000 dilution.
The mark [24] stands for this setting: peptide modifications: H3R26cit, binder concentration: 1:10,000 dilution.

± gives the standard deviation.

On to LATKAARKSAPAT [H3 20-32 L A T K A A Rcit Kme2 S A P A T], for which the “peptide microarray binding signal” value in experiment [1] (peptide modifications: H3R26cit H3K27me2, binder concentration: 50 nM) worked out at 0.00414 ± 5.8e-05; in experiment [1] (peptide modifications: H3R26cit H3K27me2, binder concentration: 500 nM), 0.00333 ± 0.00011; in experiment [2] (peptide modifications: H3R26cit H3K27me2, binder concentration: 10 nM) it was 0.00692 ± 0.00014; in experiment [2] (peptide modifications: H3R26cit H3K27me2, binder concentration: 100 nM) it was 0.00843 ± 0.00034; in experiment [3] (setting [5]), 0.00262 ± 0.00016; in experiment [3] (setting [6]), 0.00314 ± 4.6e-05. The “peptide microarray binding signal” value in experiment [4] (setting [5]) amounted to 0.00196 ± 6.8e-05; in experiment [4] (setting [6]) it was 0.00167 ± 4.8e-05.

As to LATKAARKSAPAT [H3 20-32 L A Tph Kac A A R K S A P A T], the “peptide microarray binding signal” value stood at 0.00602 ± 0.00043 in experiment [1] (peptide modifications: H3T22ph H3K23ac, binder concentration: 50 nM); 0.0111 ± 0.0014 in experiment [1] (peptide modifications: H3T22ph H3K23ac, binder concentration: 500 nM); 0.0199 ± 0.0011 in experiment [2] (peptide modifications: H3T22ph H3K23ac, binder concentration: 10 nM); 0.0259 ± 0.00072 in experiment [2] (peptide modifications: H3T22ph H3K23ac, binder concentration: 100 nM); 0.00476 ± 0.00081 in experiment [3] (setting [7]); 0.00616 ± 0.00082 in experiment [3] (setting [8]). Moreover, the figures for the “peptide microarray binding signal” value in experiment [4] (setting [7]) and in experiment [4] (setting [8]) were 0.00257 ± 0.00028 and 0.00202, respectively.

As for LATKAARKSAPAT [H3 20-32 L A T K A A Rme2a Kac S A P A T], the “peptide microarray binding signal” value in experiment [1] (peptide modifications: H3R26me2a H3K27ac, binder concentration: 50 nM) is 0.00467 ± 0.00027; in experiment [1] (peptide modifications: H3R26me2a H3K27ac, binder concentration: 500 nM), 0.0126 ± 0.0011; in experiment [2] (peptide modifications: H3R26me2a H3K27ac, binder concentration: 10 nM), 0.0197 ± 0.0013; in experiment [2] (peptide modifications: H3R26me2a H3K27ac, binder concentration: 100 nM) it was 0.0246 ± 0.0016; in experiment [3] (setting [9]) it was 0.00936 ± 0.0018; in experiment [3] (setting [10]), 0.0107 ± 0.00049. In addition, the “peptide microarray binding signal” value is 0.00763 ± 0.0006 in experiment [4] (setting [9]) and 0.00565 ± 0.00056 in experiment [4] (setting [10]).

On to LATKAARKSAPAT [H3 20-32 L A T K A A Rme2s Kme S A P A T], for which the “peptide microarray binding signal” value was 0.00511 ± 6.7e-05 in experiment [1] (peptide modifications: H3R26me2s H3K27me1, binder concentration: 50 nM); 0.00771 ± 0.00038 in experiment [1] (peptide modifications: H3R26me2s H3K27me1, binder concentration: 500 nM); 0.0191 ± 0.00015 in experiment [2] (peptide modifications: H3R26me2s H3K27me1, binder concentration: 10 nM); 0.02409 ± 0.00015 in experiment [2] (peptide modifications: H3R26me2s H3K27me1, binder concentration: 100 nM); 0.00608 ± 0.0005 in experiment [3] (setting [11]); 0.00845 ± 0.00053 in experiment [3] (setting [12]). In addition, the figures for the “peptide microarray binding signal” value in experiment [4] (setting [11]) and in experiment [4] (setting [12]) were 0.00384 ± 0.00014 and 0.00283 ± 4.9e-05, respectively.

Regarding LATKAARKSAPAT [H3 20-32 L A T K A A Rme Kme3 S A P A T], the “peptide microarray binding signal” value turned out to be 0.00668 ± 0.00028 in experiment [1] (peptide modifications: H3R26me1 H3K27me3, binder concentration: 50 nM); 0.019 ± 0.0018 in experiment [1] (peptide modifications: H3R26me1 H3K27me3, binder concentration: 500 nM); 0.0343 ± 0.0033 in experiment [2] (peptide modifications: H3R26me1 H3K27me3, binder concentration: 10 nM); 0.0417 ± 0.0052 in experiment [2] (peptide modifications: H3R26me1 H3K27me3, binder concentration: 100 nM); 0.0743 ± 0.016 in experiment [3] (setting [13]); 0.0599 ± 0.0085 in experiment [3] (setting [14]). In addition, the “peptide microarray binding signal” value in experiment [4] (setting [13]) came out at 0.162 ± 0.016; in experiment [4] (setting [14]) it was 0.0985 ± 0.023.

As to LATKAARKSAPAT [H3 20-32 L A T K A A Rme Kac S A P A T], the “peptide microarray binding signal” value is 0.00429 ± 0.00036 in experiment [1] (peptide modifications: H3R26me1 H3K27ac, binder concentration: 50 nM); 0.0144 ± 0.0011 in experiment [1] (peptide modifications: H3R26me1 H3K27ac, binder concentration: 500 nM); 0.0271 ± 0.0026 in experiment [2] (peptide modifications: H3R26me1 H3K27ac, binder concentration: 10 nM); 0.0327 ± 0.0033 in experiment [2] (peptide modifications: H3R26me1 H3K27ac, binder concentration: 100 nM); 0.00627 ± 0.0032 in experiment [3] (setting [15]); 0.00987 ± 0.00026 in experiment [3] (setting [16]). Moreover, the “peptide microarray binding signal” value is 0.0058 ± 0.00049 in experiment [4] (setting [15]) and 0.00306 ± 0.00012 in experiment [4] (setting [16]).

As to LATKAARKSAPAT [H3 20-32 L A T K A A Rme2a Kme2 S A P A T], the “peptide microarray binding signal” value turned out to be 0.004984 ± 4.8e-05 in experiment [1] (peptide modifications: H3R26me2a H3K27me2, binder concentration: 50 nM); 0.00857 ± 0.00072 in experiment [1] (peptide modifications: H3R26me2a H3K27me2, binder concentration: 500 nM); 0.0166 ± 0.00092 in experiment [2] (peptide modifications: H3R26me2a H3K27me2, binder concentration: 10 nM); 0.0255 ± 0.00049 in experiment [2] (peptide modifications: H3R26me2a H3K27me2, binder concentration: 100 nM); 0.0097 ± 0.0011 in experiment [3] (setting [17]); 0.0118 ± 0.00089 in experiment [3] (setting [18]). Besides, the “peptide microarray binding signal” value in experiment [4] (setting [17]) was determined as 0.0051 ± 0.00036; in experiment [4] (setting [18]), 0.00363 ± 7.8e-05.

In the case of LATKAARKSAPAT [H3 20-32 L A T K A A Rme Kme2 S A P A T], the “peptide microarray binding signal” value in experiment [1] (peptide modifications: H3R26me1 H3K27me2, binder concentration: 50 nM) was 0.00392 ± 0.00013; in experiment [1] (peptide modifications: H3R26me1 H3K27me2, binder concentration: 500 nM) it was 0.002619 ± 2.1e-05; in experiment [2] (peptide modifications: H3R26me1 H3K27me2, binder concentration: 10 nM), 0.00483 ± 0.00013; in experiment [2] (peptide modifications: H3R26me1 H3K27me2, binder concentration: 100 nM), 0.00517 ± 7.1e-05; in experiment [3] (setting [19]) it was 0.00176; in experiment [3] (setting [20]), 0.00194. In addition, the “peptide microarray binding signal” value is 0.00106 ± 2.2e-05 in experiment [4] (setting [19]) and 0.001211 ± 1.2e-05 in experiment [4] (setting [20]).

On to LATKAARKSAPAT [H3 20-32 L A T K A A Rme K S A P A T], for which the “peptide microarray binding signal” value in experiment [1] (peptide modifications: H3R26me1, binder concentration: 50 nM) was found to be 0.00408 ± 8.9e-05; in experiment [1] (peptide modifications: H3R26me1, binder concentration: 500 nM) it was 0.006381 ± 3.8e-05; in experiment [2] (peptide modifications: H3R26me1, binder concentration: 10 nM), 0.00824 ± 0.00019; in experiment [2] (peptide modifications: H3R26me1, binder concentration: 100 nM) it was 0.0116 ± 0.00028; in experiment [3] (setting [21]) it was 0.00342 ± 0.0002; in experiment [3] (setting [22]), 0.00325 ± 0.00018. The “peptide microarray binding signal” value in experiment [4] (setting [21]) stood at 0.00187 ± 4.7e-05; in experiment [4] (setting [22]), 0.00161 ± 3.1e-05.

On to LATKAARKSAPAT [H3 20-32 L A T K A A Rcit K S A P A T], for which the “peptide microarray binding signal” value in experiment [1] (peptide modifications: H3R26cit, binder concentration: 50 nM) worked out at 0.00411 ± 8.3e-05; in experiment [1] (peptide modifications: H3R26cit, binder concentration: 500 nM), 0.00633 ± 0.00025; in experiment [2] (peptide modifications: H3R26cit, binder concentration: 10 nM) it was 0.00824 ± 0.00018; in experiment [2] (peptide modifications: H3R26cit, binder concentration: 100 nM), 0.0125 ± 0.00034; in experiment [3] (setting [23]), 0.00296 ± 0.00035; in experiment [3] (setting [24]), 0.00285 ± 6.5e-05. Besides, the “peptide microarray binding signal” value in experiment [4] (setting [23]) came out at 0.00168 ± 3.3e-05; in experiment [4] (setting [24]), 0.00138 ± 1.4e-05.
